Assay results: PubChem BioAssay (NCATS)
Results filed as inconclusive are left out. Where a call stands in place of a potency, no number is given. Calls of active or inactive are those of the source. Calls follow the shape of the dose curve; as a rule, active = well fitted inhibition curve with a large enough effect; inconclusive = small, poorly fitted or top-dose-only effect; inactive = flat fitted curve, though single readings scatter.

Test system: CP211
Assay: qHTS profiling for inhibitors of Plasmodium falciparum proliferation (AID 504749); also: nearly all actives have a fitted effect of over 60% in size
Conditions: P. falciparum in erythrocytes, SYBR Green DNA, 72 h; series mostly up to 28.7 µM
Procedure, shortened: (§1)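 SYBR Green fluorescence of parasite DNA, read after lysis and overnight dark incubation, measured growth over 72 h in erythrocyte culture at 0.3% parasitemia and 2.5% hematocrit. Data normalised to DMSO and 0.29 uM artemisinin, with plate-drift correction.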
Potency is read from the fitted curve at half-maximal effect.

Structure (SMILES)	Potency
C=Cc1ccc(S(=O)(=O)O)cc1	inactive
OCC1(CO)COC(C(Cl)(Cl)Cl)OC1	inactive
CC(C)(C)CC(C)(C)c1cc(Cc2cc(C(C)(C)CC(C)(C)C)cc(-n3nc4ccccc4n3)c2O)c(O)c(-n2nc3ccccc3n2)c1	inactive
O=C(O)c1ccc(OCCn2ccnc2)cc1	inactive
CC(C)c1ncc([N+](=O)[O-])n1C	inactive
CN1c2c(nc(N)[nH]c2=O)NCC1CNc1ccc(C(=O)NC(CCC(=O)O)C(=O)O)cc1 (configuration not stated)	inactive
N=C(N)n1cccn1	inactive
N[C@H](CC(=O)O)C(=O)O	inactive
NCC(O)CC(=O)O (configuration not stated)	inactive
CCN(CC)C(=O)c1cccnc1	inactive
CCOC(C)OCC	inactive
FCOC(C(F)(F)F)C(F)(F)F	inactive
CN[C@@H]1[C@H](O[C@H]2[C@H](O[C@H]3[C@H](O)[C@@H](O)[C@H](N=C(N)N)[C@@H](O)[C@@H]3N=C(N)N)O[C@@H](C)[C@]2(O)C=O)O[C@@H](CO)[C@H](O)[C@H]1O	inactive
CC(C)[C@@H](N)C(=O)O	inactive
O=C(O)COc1ccc(CCNS(=O)(=O)c2ccccc2)s1	inactive
CC(=O)Nc1ccc(OC(=O)c2ccccc2O)cc1	inactive
CC(C)O	inactive
C=CC[C@@H]1/C=C(\C)C[C@H](C)C[C@H](OC)[C@H]2O[C@@](O)(C(=O)C(=O)N3CCCC[C@H]3C(=O)O[C@H](/C(C)=C/[C@@H]3CC[C@@H](O)[C@H](OC)C3)[C@H](C)[C@@H](O)CC1=O)[C@H](C)C[C@@H]2OC	4.78 µM (active)
Cc1cc(=O)c(C(=O)N[C@@H](C(=O)N[C@@H]2C(=O)N3C(C(=O)O)=C(CSc4nnnn4C)CS[C@H]23)c2ccc(O)cc2)c[nH]1	inactive

Test system: CP215
Assay: as above
Conditions: P. falciparum in erythrocytes, SYBR Green DNA, 72 h; series mostly up to 28.7 µM
Procedure, shortened: as §1

Structure (SMILES)	Potency
CC/C=C\C/C=C\C/C=C\C/C=C\C/C=C\C/C=C\CCC(=O)O	inactive
O=C(O)/C=C/c1ccccc1	inactive
CC(=O)Oc1cccc(C(=O)O)c1OC(C)=O	inactive
CC(CNC(=O)c1cccnc1)NC(=O)c1cccnc1 (configuration not stated)	inactive
CN=C1C=CC(=C(c2ccc(N(C)C)cc2)c2ccc(N(C)C)cc2)C=C1	0.953 µM (active)
CC/C(=C(/CC)c1ccc(OP(=O)(O)O)cc1)c1ccc(OP(=O)(O)O)cc1	inactive
ClC(Cl)Cl	inactive
CCCCCCCCCCCCCCCCCC[N+](C)(C)CCC[Si](OC)(OC)OC	inactive
Oc1cc(O)cc(O)c1	inactive
CC(=O)Nc1c(I)c(C(=O)O)c(I)c(N(C)C(C)=O)c1I	inactive
CC(C)CCC[C@@H](C)[C@H]1CC[C@H]2[C@@H]3CC=C4C[C@@H](O)CC[C@]4(C)[C@H]3CC[C@]12C	inactive
CCCCCCCCCCCCOCCCN	inactive
CC(C)(C)c1ccc2c(S(=O)(=O)O)c(C(C)(C)C)ccc2c1	inactive
CCSc1ccc2c(c1)N(CCCN1CCN(C)CC1)c1ccccc1S2	inactive
c1ccc(-n2cnnn2)cc1	inactive
CN1CCC(OC(=O)C(Oc2ccc(Cl)cc2)Oc2ccc(Cl)cc2)CC1	inactive
CC(C)Cc1ccc([C@@H](C)C(=O)NS(C)(=O)=O)cc1	inactive

Structure (SMILES)	Potency
CCCc1ccc(C(=O)O)cc1	inactive
CNC(=O)c1c(I)c(C(=O)NCC(=O)Nc2c(I)c(C(=O)O)c(I)c(C(=O)NCCO)c2I)c(I)c(N(C)C(C)=O)c1I	inactive
CC1CC(O)CC(C)(C)C1 (configuration not stated)	inactive
C=Cc1ccc(S(=O)(=O)O)cc1	inactive
OCC1(CO)COC(C(Cl)(Cl)Cl)OC1	inactive
CC(C)(C)CC(C)(C)c1cc(Cc2cc(C(C)(C)CC(C)(C)C)cc(-n3nc4ccccc4n3)c2O)c(O)c(-n2nc3ccccc3n2)c1	inactive
O=C(O)c1ccc(OCCn2ccnc2)cc1	inactive
CC(C)c1ncc([N+](=O)[O-])n1C	inactive
CN1c2c(nc(N)[nH]c2=O)NCC1CNc1ccc(C(=O)NC(CCC(=O)O)C(=O)O)cc1 (configuration not stated)	inactive
N=C(N)n1cccn1	inactive
N[C@H](CC(=O)O)C(=O)O	inactive
NCC(O)CC(=O)O (configuration not stated)	inactive
CCN(CC)C(=O)c1cccnc1	inactive
CCOC(C)OCC	inactive
FCOC(C(F)(F)F)C(F)(F)F	inactive
CN[C@@H]1[C@H](O[C@H]2[C@H](O[C@H]3[C@H](O)[C@@H](O)[C@H](N=C(N)N)[C@@H](O)[C@@H]3N=C(N)N)O[C@@H](C)[C@]2(O)C=O)O[C@@H](CO)[C@H](O)[C@H]1O	inactive
